Source: PubChem BioAssay
In the library only some 1.2% were active in any assay of this set; here they are far more common.
RGS7-Gao – modulates binding of RGS7 to human Galphao. P09471. Multiplexed bead flow cytometry; actives lie on both sides. binding response (% of control), % at 10 µM. 0.35% of 220,000 active. AID 1439; in the data active = binding response below about 49% or above about 150%; inconclusive = no clear call, values can overlap the other calls; inactive = in between;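 also: fluorescent Galphao held in activated GDP-AlF4 state binding bead-coupled RGS7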
RGS4-Gao reg – modulates binding of RGS4 to human Galphao | P09471 | AID 1415 | binding response (% of control), % at 10 µM | Multiplexed bead flow cytometry; actives lie on both sides | 0.33% of 220,000 active; in the data active = binding response below about 49% or above about 150%; inactive = in between;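 also: fluorescent Galphao activated with aluminum fluoride binding bead-coupled RGS4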
RGS16-Gao HTS – RGS16-Galphao interaction regulator (human). AID 1441. bead-based flow cytometry RGS16-Galphao binding, fluorescence; actives lie on both sides. 0.38% of 220,000 active. binding response (% of control), % at 10 µM;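 also: Galphao activated by GDP with aluminum fluoride before binding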
GSH fluor – compound fluoresces at 488/530 nm on GSH beads; GSH beads flow cytometry, compound fluorescence 488/530 nm; stronger effect = higher value; fluorescence (KMESF) at 10 µM; 0.25% of 190,000 active; in the data active = fluorescence above about 89;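 also: glutathione beads carrying GST-tagged Bcl family fusion proteins plus one bare bead set; values are compound well signal with DMSO vehicle wells as background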
RGS8-Gao – regulators of human RGS8-Galphao interaction; response (percent of control binding), % at 10 µM; AID 1423; multiplexed bead flow cytometry, RGS8-Galphao binding; actives lie on both sides; 0.34% of 220,000 active; in the data active = response below about 60% or above about 140%; inactive = in between;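 also: Galphao activated as the GDP aluminium fluoride complex binding bead-coupled RGS8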
Avidin bead fluor – compound fluoresces at 488/530 nm on avidin beads; compound fluorescence 488/530 nm, flow cytometry; stronger effect = higher value; fluorescence (KMESF) at 10 µM; 0.38% of 220,000 active; AID 1775; in the data active = fluorescence above about 47
RGS4-Gao HTS – RGS4-Galphao interaction regulator (human); 99% of 1,600 active; RGS4–Galpha-o binding response, % at 10 µM; shares compounds with RGS16-Gao HTS; AID 1504; multiplexed bead flow cytometry, RGS–Galpha-o binding;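 also: fluorescently labeled Galpha-o bound to GDP with aluminium fluoride binding biotinylated RGS beads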
Biotin-avidin – biotin-avidin bead binding disruption counter-screen; 1,700 tested, under 10 active; AID 1783; streptavidin beads, fluorescein-biotin binding, flow cytometry; inhibition, % at 10 µM; shares compounds with RGS16-Gao HTS;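 active = inhibition above 50%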;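 also: median green fluorescence of gated singlet beads compared with DMSO control wells; 0% = DMSO wells and 100% = complete loss of bead fluorescence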
RGS8-Gao single – RGS8-Galphao interaction regulation, single point confirmation; binding response (% of control), % at 10 µM; bead-based flow cytometry RGS8-Galphao binding, fluorescence; actives lie on both sides; shares compounds with RGS16-Gao HTS; 3% of 1,700 active; AID 1836; in the data active = binding response below about 72% or above about 130%; inactive = in between;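 also: Galphao activated as GDP AlF4 complex before binding bead RGS8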
RGS7-Gao confirm – RGS7-Galphao interaction regulation, single point confirmation | shares compounds with RGS16-Gao HTS | bead-based flow cytometry RGS7-Galphao binding; actives lie on both sides | response (percent of control binding), % at 10 µM | 7.8% of 1,700 active | AID 1837; in the data active = response below about 75% or above about 130%; inactive = in between;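 also: fluorescent Galphao activated with GDP and aluminum fluoride binding bead-coupled RGS7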
RGS16-Gao single – RGS16-Galphao interaction regulation, single point confirmation. 4% of 1,700 active. shares compounds with RGS16-Gao HTS. bead-based flow cytometry, RGS16-Galphao binding; actives lie on both sides. response (% of control binding), % at 10 µM. AID 1838; in the data active = response below about 74% or above about 130%; inactive = in between;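 also: Galphao activated as the GDP aluminium fluoride complex binding bead-coupled RGS16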
RGS4-Gao confirm – confirmation of regulators of human RGS4-Galphao interaction. shares compounds with RGS16-Gao HTS. RGS4-Galphao binding, multiplexed bead flow cytometry; actives lie on both sides. binding response (% of control), % at 10 µM. 4% of 1,700 active; in the data active = binding response below about 74% or above about 130%; inactive = in between
RGS19-Gao single – RGS19-Galphao interaction regulation, single point confirmation; shares compounds with RGS16-Gao HTS; bead-based flow cytometry RGS19-Galphao binding; actives lie on both sides; response (percent of control binding), % at 10 µM; 5% of 1,700 active; AID 1841; in the data active = response below about 50% or above about 160%; inactive = in between;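 also: 100% = no compound control and 0% = blank background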
Target sequence (P09471 whole entry, looked up): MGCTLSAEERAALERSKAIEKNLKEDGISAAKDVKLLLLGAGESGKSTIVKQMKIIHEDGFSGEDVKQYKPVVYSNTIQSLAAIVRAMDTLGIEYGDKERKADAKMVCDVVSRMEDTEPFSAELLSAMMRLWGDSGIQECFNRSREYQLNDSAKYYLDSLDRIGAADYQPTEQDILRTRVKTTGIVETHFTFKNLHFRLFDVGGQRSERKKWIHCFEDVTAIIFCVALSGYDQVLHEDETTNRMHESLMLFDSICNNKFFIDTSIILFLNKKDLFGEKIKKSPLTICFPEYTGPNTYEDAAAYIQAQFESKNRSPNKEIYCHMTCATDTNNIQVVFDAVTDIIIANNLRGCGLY
Target sequence (P49795 whole entry, looked up): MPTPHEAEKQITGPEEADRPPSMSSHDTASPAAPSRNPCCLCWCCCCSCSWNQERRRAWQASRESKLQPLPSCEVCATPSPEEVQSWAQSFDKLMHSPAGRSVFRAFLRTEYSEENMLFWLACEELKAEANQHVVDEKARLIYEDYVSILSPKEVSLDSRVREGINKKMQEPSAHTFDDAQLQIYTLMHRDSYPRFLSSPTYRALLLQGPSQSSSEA
An asterisk follows results filed as active; i = inactive; ? = inconclusive; . = not tested or not shown; [ ] = dose if it differs, or a comment. Unless noted, no rule for the calls is given here.

SMILES	RGS7-Gao	RGS4-Gao reg	RGS16-Gao HTS	GSH fluor	RGS8-Gao	Avidin bead fluor	RGS4-Gao HTS	Biotin-avidin	RGS8-Gao single	RGS7-Gao confirm	RGS16-Gao single	RGS4-Gao confirm	RGS19-Gao single
COc1ccc(NC(=O)NCCc2ccc(Cl)cc2)cc1OC	-3.3*	7.0*	0.8*	16	12*	-1	.	1	106	104	106	103	103
COc1ccc(C2NCCc3c2[nH]c2ccccc32)cc1CSc1nc2ccccc2s1 (stereo unspecified)	100	101	105	10	107	3	.	.	.	.	.	.	.
Cc1noc(C)c1C(=O)N1CCN(CCc2ccccc2)CC1	102	104	103	46	99	9	.	.	.	.	.	.	.
Cc1cc(C(=O)Nc2nc3c(C)cccc3s2)c(C)o1	79	72	17*	16	68	9	72*	-1	101	102	102	104	96
O=C(CCC1CCCCC1)Nc1cccnc1	.	.	.	38	.	.	.	2	102	100	100	101	100
Cn1c(SCc2ccccn2)nc2c1c(=O)[nH]c(=O)n2C	?	101	99	.	100	8	.	.	.	.	.	.	.
COc1ccccc1NC(=O)CN1C(=O)NC2(CCCCCCC2)C1=O	100	98	101	13	99	10	.	.	.	.	.	.	.
COc1cc2c(C)nc3c(c(C)nn3-c3ccccc3)c2cc1OC	85	98	109	16	92	5	.	.	.	.	.	.	.
Cc1cc(-n2c(=O)c(C#N)cc3c(=O)n4ccccc4nc32)no1	86	89	-3.0*	9	81	4	89*	.	.	.	.	.	.
O=C(COc1ccccc1C(=O)N/N=C\c1ccc(O)c(O)c1)N/N=C/c1ccc(O)c(O)c1	14*	17*	16*	4	37*	4	.	-4	61*	21*	60*	54*	53
COCC(=O)N(Cc1cc2ccc(C)cc2[nH]c1=O)c1ccc(OC)cc1	87	86	-28*	7	78	8	86*	0	104	100	102	99	103
CCNC(=S)N(Cc1ccc2c(c1)OCO2)C1CC(=O)N(c2ccc(OC)cc2)C1=O (stereo unspecified)	82	85	32	19	71	5	.	.	.	.	.	.	.
COc1ccc(NC(=O)c2ccc(S(=O)(=O)N(C)c3ccccc3)cc2)cn1	?	100	102	.	97	8	.	.	.	.	.	.	.
O=C(NCCN1CCN(Cc2ccc([N+](=O)[O-])cc2)CC1)C(=O)Nc1ccccc1	97	97	99	33	100	18	.	.	.	.	.	.	.
Oc1c(Br)cc(Br)cc1/C=N/N1CCN(Cc2ccccc2)CC1	172*[activator]	112	103	17	101	107*	112*	-1	104	101	105	102	100
NS(=O)(=O)c1ccc(N/N=C/c2ccc(O)c(O)c2O)c([N+](=O)[O-])c1	?	69	20*	.	39*	-1	69*	-9	43*	35*	42*	71*	-0.4*
COc1ccc2c(c1)c1nc(SCC(C)C)n(CCO)c(=O)c1n2C	42*	41*	59	21	49*	3	.	0	97	93	98	97	103
O=C(Cn1c2[n+](c3ccccc31)CC(O)CS2)c1ccccc1 (stereo unspecified)	98	95	93	24	97	11	.	.	.	.	.	.	.
